For some of these results: Potency and affinity values are given separately. Calls of active or inactive are those of the source.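 How the source made its calls, unless noted: active means fluorescence ratio normalized to control raised more than 50% in primary screen plus both repeat runs; inactive means the rest.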
Assays:
[1] = system: TRPC4 beta (transient receptor potential cation channel C4), mouse; assay: activators of mouse TRPC4 channel, confirmation, cell-based, Fluo4 calcium, HEK293 TRPC4beta/mu-opioid, duplicates, 10 µM (AID 2426); details: Fluo4 calcium fluorescence, at 10 µM; stronger effect = higher value;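 on activation: percent rise of integrated ratio over buffer wells lacking compound which define 0%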
[2] = system: transient receptor potential cation channel C4 beta (TRPC4), mouse; assay: activators of mouse TRPC4 channel, confirmation, cell-based, second round, Fluo4, HEK293 TRPC4beta/mu-opioid, 1 µM (AID 2461;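 active means primary screen active and over 50% activation in each of two duplicate runs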;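 on activation: 0% = wells without test compound as baseline of integrated fluorescence ratio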); details: Fluo4 calcium fluorescence, at 1 µM; stronger effect = higher value
[3] = system: TRPC4 (transient receptor potential cation channel C4 beta), mouse; assay: positive allosteric modulators of mouse TRPC4, confirmation, cell-based, second round, Fluo-4, HEK293 TRPC4beta/mu-opioid, 1 µM (AID 2554;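 active means primary screen hit whose fluorescence ratio, in both repeats, exceeds the weak agonist control mean by 3 SD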); details: DAMGO EC20, Fluo-4 calcium flux, at 1 µM; stronger effect = higher value
[4] = system: TRPC4 beta (transient receptor potential cation channel C4), mouse; assay: positive allosteric modulators of mouse TRPC4, confirmation, cell-based, Fluo-4, HEK293 TRPC4beta/mu-opioid (AID 2555;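 active means primary screen hit whose calcium fluorescence ratio, in both repeats, exceeds the weak agonist control mean by 3 SD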); details: DAMGO EC20, Fluo-4 calcium flux, at 10 µM; stronger effect = higher value
[5] = target: Short transient receptor potential channel 4 (Mus musculus) (UniProt Q9QUQ5); assay: inhibitors of mouse TRPC4 channel, confirmation, cell-based, Fluo4, HEK293 TRPC4beta/mu-opioid (AID 2636;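 active means calcium signal cut by more than 3 SD below the full-agonist control yet still positive, in both repeats and the earlier primary screen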); details: DAMGO, Fluo4 calcium flux, at 10 µM; stronger effect = higher value
[6] = target: Short transient receptor potential channel 4 (Mus musculus) (UniProt Q9QUQ5); assay: inhibitors of mouse TRPC4 channel, confirmation, cell-based, second round, Fluo4, HEK293 TRPC4beta/mu-opioid, 1 µM (AID 2637;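 active means calcium signal ratio cut to more than 3 SD under the fully stimulated control mean yet still positive, in both repeats and the primary screen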); details: Fluo4 calcium flux, DAMGO, at 1 µM; stronger effect = higher value
[7] = target: Short transient receptor potential channel 4 (Mus musculus) (UniProt Q9QUQ5); assay: TRPC4 positive allosteric modulators, dose response, cell-based, HEK293 TRPC4/mu-opioid, Fluo-4 calcium, EC20 DAMGO (AID 434941;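 active means earlier screen potentiator hit that boosts the TRPC4 ion channel at some dose, with a dose response; inactive means no potentiation, no dose response, or not a prior hit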;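 further: calcium entry triggered by an EC20 dose of DAMGO at the co-expressed mu-opioid receptor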)
[8] = target: Short transient receptor potential channel 4 (Mus musculus) (UniProt Q9QUQ5); assay: mouse TRPC4 channel inhibitors, dose response, cell-based, HEK293 TRPC4/mu-opioid, Fluo-4 calcium (AID 434942;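 active means primary screen inhibitor hit that blocks the TRPC4 channel at some tested dose, yielding a dose curve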)
[9] = target: Short transient receptor potential channel 6 (Mus musculus) (UniProt Q61143); assay: inhibition of mouse TRPC6 channel, confirmation, selectivity assay for TRPC4 inhibitor project, cell-based, HEK293, membrane potential dye, duplicate (AID 434948;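 active means active in primary screen and both duplicates, each dropping signal beyond three positive-control SD with fluorescence still positive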); details: HEK293 TRPC6, membrane potential dye fluorescence, at 10 µM, stimulated with maximal-effect acetylcholine; stronger effect = higher value
[10] = target: Short transient receptor potential channel 6 (Mus musculus) (UniProt Q61143); assay: activation of mouse TRPC6 channel, confirmation, selectivity assay for TRPC4 activator project, cell-based, HEK293, membrane potential dye, duplicate (AID 434950;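 active means membrane potential signal rise above negative control mean plus 3 SD in both duplicates, also active in the earlier TRPC4 screen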;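 on activation: 0% = buffer only wells and 100% = acetylcholine maximal-effect wells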); details: HEK293 TRPC6, membrane potential fluorescence, at 10 µM; stronger effect = higher value
[11] = target: Short transient receptor potential channel 6 (Mus musculus) (UniProt Q61143); assay: TRPC6 potentiation by TRPC4 potentiator hits, confirmation, selectivity assay for TRPC4 potentiator project, HEK293 cells, membrane potential dye, duplicate (AID 434952;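 active means compound raising the membrane signal above positive-control mean plus 3 SD in both repeats, and a primary screen hit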); details: HEK293 TRPC6, membrane potential dye fluorescence, at 10 µM, maximal acetylcholine added after compound; stronger effect = higher value
[12] = target: Short transient receptor potential channel 4 (Mus musculus) (UniProt Q9QUQ5); assay: calcium flux activators in TRPC4/5HT1a cells, counter-screen for TRPC4 activator project, cell-based, second counter screen, HEK293 TRPC4/5HT1a, Fluo-4 (AID 434977;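 active means calcium signal rise above buffer-control mean plus 5 SD in both duplicates, and also a hit in the primary screen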;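 on activation: plate controls were assay buffer for no effect and maximal serotonin response for full effect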); details: Fluo-4 calcium flux, at 10 µM; stronger effect = higher value
[13] = calcium flux inhibitors in TRPC4/5HT1a cells, confirmation, counter-screen for TRPC4 inhibitor project, cell-based, second counter screen, HEK293 TRPC4/5HT1a, Fluo-4 (AID 434978;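 active means primary screen active whose calcium signal fell more than 3 SD beyond the full-serotonin control mean in both duplicate plates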;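 further: serotonin given first at submaximal then at maximal dose after compound preincubation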); details: Fluo-4 calcium flux, at 10 µM, serotonin added to trigger calcium flux; stronger effect = higher value
[14] = system: TRPC4 (mouse), co-expressed with 5HT1a in HEK293; assay: calcium flux potentiators in TRPC4/5HT1a cells, confirmation, counter-screen for TRPC4 potentiator project, cell-based, second counter screen, HEK293 TRPC4/5HT1a, Fluo-4 (AID 434979;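 active means signal rise over 3 SD above mean of control wells given weak agonist, in both repeats and first screen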); details: Fluo-4 calcium flux, at 10 µM, serotonin added at its EC20 dose; stronger effect = higher value
[15] = calcium flux activation in mu-opioid HEK293 cells, confirmation, counter-screen for TRPC4 activator project, cell-based, HEK293 mu-opioid receptor line (AID 449723;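 active means hit in primary screen, with calcium signal over 5 SD above buffer well mean in both duplicates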;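 further: counter screen cells carry the mu-opioid receptor alone and lack TRPC4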); details: Fluo-4 calcium fluorescence, at 10 µM; stronger effect = higher value
[16] = calcium flux enhancement in mu-opioid HEK293 cells, confirmation, counter-screen for TRPC4 allosteric potentiator project, cell-based, HEK293 mu-opioid receptor line (AID 449724;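 active means calcium signal rise more than 3 SD above the low-dose agonist control mean, in both duplicate plates and the primary screen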); details: Fluo-4 calcium flux, at 10 µM, compound added before EC20 DAMGO stimulus; stronger effect = higher value

Short transient receptor potential channel 6 (Mus musculus), sequence (Q61143 whole entry, looked up): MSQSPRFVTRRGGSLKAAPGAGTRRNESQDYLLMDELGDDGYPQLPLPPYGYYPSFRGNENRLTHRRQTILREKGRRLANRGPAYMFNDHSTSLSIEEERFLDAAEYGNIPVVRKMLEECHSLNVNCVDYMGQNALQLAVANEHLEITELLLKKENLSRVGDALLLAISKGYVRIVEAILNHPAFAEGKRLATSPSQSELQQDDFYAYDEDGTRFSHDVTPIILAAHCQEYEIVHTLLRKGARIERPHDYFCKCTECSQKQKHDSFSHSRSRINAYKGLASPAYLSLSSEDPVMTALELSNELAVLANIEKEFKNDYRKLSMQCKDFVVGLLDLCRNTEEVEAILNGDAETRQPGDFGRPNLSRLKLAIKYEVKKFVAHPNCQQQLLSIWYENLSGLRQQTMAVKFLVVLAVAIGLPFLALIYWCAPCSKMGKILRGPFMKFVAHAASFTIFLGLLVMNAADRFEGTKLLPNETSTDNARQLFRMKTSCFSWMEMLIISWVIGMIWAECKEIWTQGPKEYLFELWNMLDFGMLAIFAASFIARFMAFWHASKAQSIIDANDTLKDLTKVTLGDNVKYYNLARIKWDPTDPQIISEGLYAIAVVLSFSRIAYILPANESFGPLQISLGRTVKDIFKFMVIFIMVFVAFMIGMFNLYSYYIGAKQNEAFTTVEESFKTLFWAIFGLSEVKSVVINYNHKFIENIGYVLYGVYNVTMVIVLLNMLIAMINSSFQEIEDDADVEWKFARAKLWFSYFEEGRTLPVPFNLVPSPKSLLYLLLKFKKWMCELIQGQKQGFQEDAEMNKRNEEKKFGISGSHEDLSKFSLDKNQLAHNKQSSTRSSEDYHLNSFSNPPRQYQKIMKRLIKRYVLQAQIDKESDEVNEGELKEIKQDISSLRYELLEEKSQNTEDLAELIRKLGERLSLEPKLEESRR
Short transient receptor potential channel 4 (Mus musculus), sequence (Q9QUQ5 whole entry, looked up): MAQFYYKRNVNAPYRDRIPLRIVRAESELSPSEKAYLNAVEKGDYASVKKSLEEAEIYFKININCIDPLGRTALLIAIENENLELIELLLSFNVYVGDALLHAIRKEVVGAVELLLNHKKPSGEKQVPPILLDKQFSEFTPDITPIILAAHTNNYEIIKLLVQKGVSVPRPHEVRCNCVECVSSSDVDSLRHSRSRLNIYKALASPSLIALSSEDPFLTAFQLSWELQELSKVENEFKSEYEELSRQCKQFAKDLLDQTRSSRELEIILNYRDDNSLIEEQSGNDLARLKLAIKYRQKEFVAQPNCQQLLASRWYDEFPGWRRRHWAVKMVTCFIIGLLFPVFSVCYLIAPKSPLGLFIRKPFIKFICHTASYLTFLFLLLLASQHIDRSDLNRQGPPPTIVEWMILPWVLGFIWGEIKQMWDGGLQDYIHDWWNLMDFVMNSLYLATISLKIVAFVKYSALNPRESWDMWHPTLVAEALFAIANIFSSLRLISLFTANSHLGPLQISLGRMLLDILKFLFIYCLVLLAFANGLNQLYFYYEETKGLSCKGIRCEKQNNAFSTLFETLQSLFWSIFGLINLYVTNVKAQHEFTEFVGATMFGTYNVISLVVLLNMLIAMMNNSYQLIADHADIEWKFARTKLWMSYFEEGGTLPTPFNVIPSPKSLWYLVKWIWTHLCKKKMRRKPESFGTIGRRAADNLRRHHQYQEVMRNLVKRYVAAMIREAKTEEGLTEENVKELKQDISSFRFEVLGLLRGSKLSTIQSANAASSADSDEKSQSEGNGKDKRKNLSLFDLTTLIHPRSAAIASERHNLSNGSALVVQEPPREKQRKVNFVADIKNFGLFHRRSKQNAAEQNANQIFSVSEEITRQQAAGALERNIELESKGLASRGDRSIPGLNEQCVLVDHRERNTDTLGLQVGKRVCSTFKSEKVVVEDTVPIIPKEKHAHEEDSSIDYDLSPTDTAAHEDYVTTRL

CN(C)C(CNC(=O)Nc1cccc(Cl)c1)c1cccnc1 (centres undefined)
active: activation [2] 106% | activation [10] 30.5%
inactive: outcome [1] | outcome [3] | outcome [4] | outcome [5] | outcome [6] | outcome [7] | outcome [8] | outcome [9] | outcome [11] | outcome [12] | outcome [13] | outcome [14] | outcome [15] | outcome [16]

CN(C)c1ccc(-c2sc(Nc3ccccc3)n[n+]2-c2ccc(F)cc2)cc1
active: activation [1] 406% | activation [10] 45% | activation [12] 10.7% | activation [15] 274%
inactive: outcome [2] | outcome [3] | outcome [4] | outcome [5] | outcome [6] | outcome [7] | outcome [8] | outcome [9] | outcome [11] | outcome [13] | outcome [14] | outcome [16]

CCc1cccc(C)c1NC(=S)NCC(c1cccnc1)N(C)C (centres undefined)
inactive: outcome [3] | outcome [4] | outcome [5] | outcome [6] | outcome [7] | outcome [8] | outcome [9] | outcome [10] | outcome [11] | outcome [12] | outcome [13] | outcome [14] | outcome [15] | outcome [16]
active: activation [1] 80% | activation [2] 82%

COc1ccc(Cl)cc1C(=O)Nc1ccccc1N1CCN(C)CC1
inactive: outcome [2] | outcome [3] | outcome [4] | outcome [5] | outcome [6] | outcome [7] | outcome [8] | outcome [9] | outcome [10] | outcome [11] | outcome [13] | outcome [14] | outcome [15] | outcome [16]
active: activation [1] 120% | activation [12] 16%

Cc1sc(NC(=O)c2ccccc2)c(C(=O)NCCN(C)C)c1C
active: activation [1] 128% | activation [12] 12.1%
inactive: outcome [2] | outcome [3] | outcome [4] | outcome [5] | outcome [6] | outcome [7] | outcome [8] | outcome [9] | outcome [10] | outcome [11] | outcome [13] | outcome [14] | outcome [15] | outcome [16]

CCOC(=O)C1(Cc2ccccc2)CCN(Cc2cccn2-c2cccnc2)CC1
inactive: outcome [2] | outcome [3] | outcome [4] | outcome [5] | outcome [6] | outcome [7] | outcome [8] | outcome [9] | outcome [11] | outcome [12] | outcome [13] | outcome [14] | outcome [15] | outcome [16]
active: activation [1] 55% | activation [10] 89%

Fc1ccc(NC(=S)NCCc2ccccn2)cc1
active: activation [1] 199% | activation [2] 60% | activation [12] 88%
inactive: outcome [3] | outcome [4] | outcome [5] | outcome [6] | outcome [7] | outcome [8] | outcome [9] | outcome [10] | outcome [11] | outcome [13] | outcome [14] | outcome [15] | outcome [16]

CCc1cc(OCCN(C)C)ccc1Cl
inactive: outcome [2] | outcome [4] | outcome [5] | outcome [6] | outcome [7] | outcome [8] | outcome [9] | outcome [11] | outcome [13] | outcome [15] | outcome [16]
active: activation [1] 93% | potentiation [3] 47% | activation [10] 39.5% | activation [12] 19.9% | potentiation [14] 37.3%

O=C(Cc1cccc(F)c1F)NC1CCCN(Cc2ccc(Cl)cc2)C1 (centres undefined)
inactive: outcome [1] | outcome [2] | outcome [3] | outcome [4] | outcome [5] | outcome [6] | outcome [7] | outcome [8] | outcome [9] | outcome [11] | outcome [12] | outcome [13] | outcome [14] | outcome [15] | outcome [16]
active: activation [10] 37.5%

O=C(NCCc1ccccn1)c1ccc(COc2ccccc2)o1
inactive: outcome [1] | outcome [2] | outcome [3] | outcome [4] | outcome [5] | outcome [6] | outcome [7] | outcome [8] | outcome [9] | outcome [11] | outcome [13] | outcome [14] | outcome [15] | outcome [16]
active: activation [10] 35% | activation [12] 58.4%

CCOC(=O)C1(CC2CCCCO2)CCN(Cc2cc(F)ccc2-n2cccn2)CC1 (centres undefined)
inactive: outcome [1] | outcome [2] | outcome [3] | outcome [4] | outcome [5] | outcome [6] | outcome [7] | outcome [8] | outcome [9] | outcome [11] | outcome [12] | outcome [13] | outcome [14] | outcome [15] | outcome [16]
active: activation [10] 76.5%

COc1ccc(C(CNC(=O)c2cc(C)on2)N(C)C)cc1 (centres undefined)
inactive: outcome [2] | outcome [3] | outcome [4] | outcome [5] | outcome [6] | outcome [7] | outcome [8] | outcome [9] | outcome [11] | outcome [12] | outcome [13] | outcome [14] | outcome [15] | outcome [16]
active: activation [1] 199% | activation [10] 27.5%

CCN1CCN(c2ccc(S(=O)(=O)N3CCCCC3)cc2NC(=O)CC(C)c2ccccc2)CC1 (centres undefined)
inactive: outcome [2] | outcome [3] | outcome [4] | outcome [5] | outcome [6] | outcome [7] | outcome [8] | outcome [9] | outcome [10] | outcome [11] | outcome [12] | outcome [13] | outcome [14] | outcome [15] | outcome [16]
active: activation [1] 140%

COC(=O)c1ccc(C(=S)NCC2(N(C)C)CCCCC2)cc1
active: activation [1] 181% | activation [10] 41% | activation [12] 22.2% | activation [15] 14.7%
inactive: outcome [2] | outcome [3] | outcome [4] | outcome [5] | outcome [6] | outcome [7] | outcome [8] | outcome [9] | outcome [11] | outcome [13] | outcome [14] | outcome [16]

COc1cccc(CN2CCNC(=O)C2CC(=O)N(C)CCc2ccccn2)c1 (centres undefined)
inactive: outcome [3] | outcome [4] | outcome [5] | outcome [6] | outcome [7] | outcome [8] | outcome [9] | outcome [10] | outcome [11] | outcome [13] | outcome [14] | outcome [15] | outcome [16]
active: activation [1] 186% | activation [2] 92% | activation [12] 39%

CC1CCN(CCCNS(=O)(=O)c2cc(Br)cc3c2N(C(=O)C2CC2)CC3)CC1
inactive: outcome [3] | outcome [4] | outcome [5] | outcome [6] | outcome [7] | outcome [8] | outcome [9] | outcome [10] | outcome [11] | outcome [13] | outcome [14] | outcome [15] | outcome [16]
active: activation [1] 91% | activation [2] 63% | activation [12] 26.3%

COc1ccc(C(CNC(=O)C2CCN(S(=O)(=O)c3ccc(F)cc3)CC2)N(C)C)cc1 (centres undefined)
active: activation [1] 149%
inactive: outcome [2] | outcome [3] | outcome [4] | outcome [5] | outcome [6] | outcome [7] | outcome [8] | outcome [9] | outcome [10] | outcome [11] | outcome [12] | outcome [13] | outcome [14] | outcome [15] | outcome [16]

CCCCN1/C(=C/c2ccc3ccccc3[n+]2CC)Sc2ccccc21
inactive: outcome [2] | outcome [3] | outcome [4] | outcome [5] | outcome [6] | outcome [7] | outcome [8] | outcome [9] | outcome [10] | outcome [11] | outcome [13] | outcome [14] | outcome [16]
active: activation [1] 412% | activation [12] 154% | activation [15] 271%

CCCCCc1c(O)nc(SCCN(C)C)[nH]c1=O
inactive: outcome [2] | outcome [3] | outcome [4] | outcome [5] | outcome [6] | outcome [7] | outcome [8] | outcome [9] | outcome [10] | outcome [11] | outcome [13] | outcome [14] | outcome [15] | outcome [16]
active: activation [1] 63% | activation [12] 15.6%

Reference: PubChem BioAssay
